Experimental data published in PubChem BioAssay (NCATS).
Activity calls are given as the source filed them. The call rests on the fitted dose curve; in most records, active means well fitted curve in the direction sought with a large enough effect; inconclusive means small, poorly fitted or top-dose-only effect, or another doubt; inactive means no such curve, though single readings can be large; an effect the other way counts as inactive or inconclusive.

assay: Cellular Toxicity (caspase-3) HUV-EC-C (AID 656); conditions: HUV-EC-C cells, caspase-3 activation (apoptosis), vehicle = 0, 100 µM tamoxifen = 100%; series mostly up to 92.2 µM
Outline: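 HUV-EC-C endothelial cells, 1000/well, were pre-incubated 5 hr at 37°C, then exposed to compounds for 16 hr at 37°C. Caspase-Glo 3/7 luminescence was read after 20 min at room temperature. AC50 came from Hill fits, normalized to DMSO and 100 uM tamoxifen.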

Structure (SMILES) | outcome
O=C(O)c1c(Cl)cccc1Cl | inactive
CC(=O)CC(C)C | inactive
NC(=O)/N=N/C(N)=O | inactive
O=C(Cl)c1cccc([N+](=O)[O-])c1 | inactive
CCCCC(=O)N(C)C | inactive
CSCCC=O | inactive
CCCCC(C=O)CC (configuration not stated) | inactive
O=Cc1cccc(Br)c1 | inactive
C=CCn1c(=O)n(CC=C)c(=O)n(CC=C)c1=O | inactive
CCOc1cc(OCC)c(C(C)=O)cc1OCC | inactive
CCC(C)=O | inactive
O=C1OC(=O)c2c(Cl)c(Cl)c(Cl)c(Cl)c21 | inactive
CC=O | inactive
CCOc1ccccc1N | inactive
Cc1ccc(C(C)(C)C)cc1 | inactive
CC(N)CN (configuration not stated) | inactive
O=C1CCC(=O)O1 | inactive
O=[N+]([O-])c1ccc(NCCO)c(OCCO)c1 | inactive
ClCCl | inactive
Cc1ccc(C)o1 | inactive

Structure (SMILES) | outcome
NC(=S)NNC(N)=S | inactive
Clc1ccc(Cl)c(Cl)c1Cl | inactive
O=C(Cl)c1ccccc1[N+](=O)[O-] | inactive
Nc1cccc(N)c1 | inactive
CC(C)=C1CCC(C)CC1=O (configuration not stated) | inactive
Nc1ccc(F)cc1F | inactive
COC(=O)CCC(=O)OC | inactive
CCc1ccccc1 | inactive
CC(=O)OCCC(C)C | inactive
C[C@@H]1CC2(OC3C[C@@]4(C)C5=CC[C@H]6C(C)(C)C(O[C@@H]7OC[C@@H](O)[C@H](O)[C@H]7O)CC[C@@]67C[C@@]57CC[C@]4(C)C31)OC(O)C1(C)OC21 (some centres not stated) | inactive
CC(=O)Nc1ccc(N)cc1 | inactive
CN(C)c1cccc(O)c1 | inactive
Nc1ccccc1S(=O)(=O)O | inactive
C=CCOC(=O)CCCCCCCC | inactive
CC(=O)CCc1ccccc1 | inactive
c1ccsc1 | inactive
NC(=O)c1ccccc1[N+](=O)[O-] | inactive
O=C(O)/C=C/C(=O)O | inactive
O=C(O)c1ccc(CO)o1 | inactive

assay: Cellular Toxicity (caspase-3) SHSY5Y (AID 657); conditions: SH-SY5Y caspase-3 activation, DMSO zero, 10 µM staurosporine = 100%; series mostly up to 91.7 µM
Outline: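 SH-SY5Y human neuroblastoma cells (1500/well) were treated with compounds for 16 h at 37 °C, then Caspase-Glo 3/7 luminescence was read after 1 h at room temperature. Data normalized to DMSO and 10 uM staurosporine; AC50 from Hill fits.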

Structure (SMILES) | outcome
O=C(O)c1c(Cl)cccc1Cl | inactive
CC(=O)CC(C)C | inactive
NC(=O)/N=N/C(N)=O | inactive
O=C(Cl)c1cccc([N+](=O)[O-])c1 | inactive
CCCCC(=O)N(C)C | inactive
CSCCC=O | inactive
CCCCC(C=O)CC (configuration not stated) | inactive
O=Cc1cccc(Br)c1 | inactive
C=CCn1c(=O)n(CC=C)c(=O)n(CC=C)c1=O | inactive
CCOc1cc(OCC)c(C(C)=O)cc1OCC | inactive
CCC(C)=O | inactive
O=C1OC(=O)c2c(Cl)c(Cl)c(Cl)c(Cl)c21 | inactive
CC=O | inactive
CCOc1ccccc1N | inactive
Cc1ccc(C(C)(C)C)cc1 | inactive
CC(N)CN (configuration not stated) | inactive
O=C1CCC(=O)O1 | inactive
O=[N+]([O-])c1ccc(NCCO)c(OCCO)c1 | inactive
ClCCl | inactive
Cc1ccc(C)o1 | inactive

Structure (SMILES) | outcome
NC(=S)NNC(N)=S | inactive
Clc1ccc(Cl)c(Cl)c1Cl | inactive
O=C(Cl)c1ccccc1[N+](=O)[O-] | inactive
Nc1cccc(N)c1 | inactive
CC(C)=C1CCC(C)CC1=O (configuration not stated) | inactive
Nc1ccc(F)cc1F | inactive
COC(=O)CCC(=O)OC | inactive
CCc1ccccc1 | inactive
CC(=O)OCCC(C)C | inactive
C[C@@H]1CC2(OC3C[C@@]4(C)C5=CC[C@H]6C(C)(C)C(O[C@@H]7OC[C@@H](O)[C@H](O)[C@H]7O)CC[C@@]67C[C@@]57CC[C@]4(C)C31)OC(O)C1(C)OC21 (some centres not stated) | inactive
CC(=O)Nc1ccc(N)cc1 | inactive
CN(C)c1cccc(O)c1 | inactive
Nc1ccccc1S(=O)(=O)O | inactive
C=CCOC(=O)CCCCCCCC | inactive
CC(=O)CCc1ccccc1 | inactive
c1ccsc1 | inactive
NC(=O)c1ccccc1[N+](=O)[O-] | inactive
O=C(O)/C=C/C(=O)O | inactive
O=C(O)c1ccc(CO)o1 | inactive

assay: Cellular Toxicity (caspase-3) BJ (AID 658); conditions: BJ fibroblasts, luminescence, normalized: DMSO 0%, staurosporine 100%; series mostly up to 91.7 µM
Outline: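 qHTS, BJ fibroblasts, 1000 cells/well; 5 hr preincubation, 16 hr compound, 37 °C; Caspase-Glo 3/7 reagent, 1 hr RT; luminescence. DMSO = 0%, 10 uM staurosporine = 100%. Hill-equation AC50.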

Structure (SMILES) | outcome
O=C(Cl)c1cccc([N+](=O)[O-])c1 | inactive
CCCCC(=O)N(C)C | inactive
CCCCC(C=O)CC (configuration not stated) | inactive
O=Cc1cccc(Br)c1 | inactive
C=CCn1c(=O)n(CC=C)c(=O)n(CC=C)c1=O | inactive
CCC(C)=O | inactive
O=C1OC(=O)c2c(Cl)c(Cl)c(Cl)c(Cl)c21 | inactive
CCOc1ccccc1N | inactive
Cc1ccc(C(C)(C)C)cc1 | inactive
CC(N)CN (configuration not stated) | inactive
O=C1CCC(=O)O1 | inactive
ClCCl | inactive
Cc1ccc(C)o1 | inactive
O=C(Cl)c1ccccc1[N+](=O)[O-] | inactive
Nc1cccc(N)c1 | inactive
CC(C)=C1CCC(C)CC1=O (configuration not stated) | inactive
COC(=O)CCC(=O)OC | inactive
CCc1ccccc1 | inactive
CC(=O)OCCC(C)C | inactive
C[C@@H]1CC2(OC3C[C@@]4(C)C5=CC[C@H]6C(C)(C)C(O[C@@H]7OC[C@@H](O)[C@H](O)[C@H]7O)CC[C@@]67C[C@@]57CC[C@]4(C)C31)OC(O)C1(C)OC21 (some centres not stated) | inactive
CC(=O)Nc1ccc(N)cc1 | inactive
C=CCOC(=O)CCCCCCCC | inactive
CC(=O)CCc1ccccc1 | inactive
O=C(O)c1ccc(CO)o1 | inactive
